# Reference: PubChem BioAssay (Tox21)
# Several values for one entry are separate records, joined by “and”; a condition that tells them apart may be missing. Identical values can stand only once. Results filed as inconclusive are left out. Entries that show only a call come without a potency. The source holds several records for some structures; these can differ, active in one and inactive in another. Activity calls are given as the source filed them. Calls follow the shape of the dose curve; as a rule, active = well fitted cell-killing curve with a large enough effect in the repeat runs; inconclusive = weak or mixed curves, or effect the other way; inactive = flat fitted curve, though single readings scatter.
# Assay: qHTS assay to identify small molecule agonists of the sonic hedgehog signaling (Shh) pathway - cell viability counter screen (AID 1259366); also: nearly all actives have a fitted effect of over 50% in size
# Settings: NIH/3T3 Gli1-Luc viability, CellTiter-Fluor, 24 h; series mostly up to 92.4 µM; viability change, negative = cytotoxic: at the top concentration
# Excerpt: National Center for Advancing Translational Sciences [NCATS]
# NIH Chemical Genomics Center [NCGC]
# U.S. Environmental Protection Agency [EPA]
# National Institutes of Environmental Health Sciences [NIEHS]
# National Toxicology Program [NTP]
# U.S. Food and Drug Administration [FDA]
# The sonic hedgehog (Shh) pathway is essential for normal embryonic development. Dysregulation of the Shh pathway can cause severe developmental defects in organs. Therefore chemicals that interfere with the pathway are potential developmental toxicants. A cell line designated 3T3Gli1-Luc (DMB/OARSA/CFSAN/FDA, Laurel, MD), a NIH/3T3 derived clone containing stably integrated Gli1-Luc reporter is used to detect chemical interference of the Shh pathway, by changes in the expression of the firefly Luc gene under the control of the Gli1 transcriptional response element. This cell line was used to screen Tox21 libraries for identifying and prioritizing the potential developmental toxicants that interfere Shh pathway. The cytotoxicity of the compounds was tested in parallel by measuring the cell viability using CellTiter-Fluor assay system (Promega, Madison, WI) in the same wells.
# Tox21 Assay Protocol Summary:
# 3T3 Gli1-Luc cells were dispensed at 2,000 per well in 5uL of culture medium into white solid bottom 1536-well plates (Greiner Bio-One, Monroe, NC) using a Multidrop Combi (Thermo Scientific, Waltham, MA) dispenser. The assay plates were incubated at 37 C and 5% CO2 for 4hr, and then 23nL of compounds dissolved in DMSO and positive control were transferred using a Pintool station (Wako, San Diego, CA). The assay plates were incubated at 37C and 5% CO2 for 24hr. For viability read, after 23hr of compound treatment, 1uL of CellTiter-Fluor reagent (Promega Corporation, Madison, WI) was added to each well of the assay plates using Flying Reagent Dispenser (FRD, Aurora Discovery, San Diego, CA) and incubated the assay plates at 37C for 1hr. The fluorescence signal was quantified using a ViewLux plate reader (Perkin Elmer, Shelton, CT).
# Potency is read from the fitted curve at half-maximal effect.
Compound,Potency,"viability change, negative = cytotoxic"
C=C(C#N)C(=O)OCC,inactive,–
CN(C)c1ccc(C(=N)c2ccc(N(C)C)cc2)cc1,48 µM (active),–
CN(CCOc1ccc(CC2SC(=O)NC2=O)cc1)c1ccccn1 (stereo not given),inactive,–
Clc1ccc(Cl)c(Cl)c1Cl,inactive,–
NCCNCCNCCNCCN,inactive,–
Cc1cc(O)cc(C)c1Cl,inactive,–
Cc1cc(NS(=O)(=O)c2ccc(N)cc2)no1,inactive,–
O=C(c1cc(O)c(O)c(O)c1)c1ccc(O)c(O)c1O,54.3 µM (active) and 54.5 µM (active),–
C=C(C)C(=O)OCCC[Si](OC)(OC)OC,inactive,–
CC(=O)Nc1ccc(C(=O)O)cc1,inactive,–
C=C(C)C(=O)OCCCCCC,inactive,–
CCc1ccccc1O,inactive,–
CC1(C)CC(N=C=O)CC(C)(CN=C=O)C1 (stereo not given),inactive,–
C=C1CC[C@H](O)CC1=C/C=C1\CCC[C@]2(C)[C@@H]([C@H](C)/C=C/[C@H](C)C(C)C)CC[C@@H]12,–,-19.3% (inactive)
CC#C[C@]1(O)CC[C@H]2[C@@H]3CCC4=CC(=O)CCC4=C3[C@@H](c3ccc(N(C)C)cc3)C[C@@]21C,inactive,–
OC[C@@H](O)[C@@H](O)[C@H](O)[C@@H](O)CO,inactive,–
NCCc1ccc(O)c(O)c1,24.4 µM (active) and inactive,–
CC(C)(C)C(=O)C1C(=O)c2ccccc2C1=O,–,2.48% (inactive)
CC1=C(CC(=O)O)c2cc(F)ccc2/C1=C\c1ccc(S(C)=O)cc1 (stereo not given),inactive,–
C[C@@H]1O[C@@H](OC[C@H]2O[C@@H](Oc3c(-c4ccc(O)c(O)c4)oc4cc(O)cc(O)c4c3=O)[C@H](O)[C@@H](O)[C@@H]2O)[C@H](O)[C@H](O)[C@H]1O,–,-17.6% [at 42.5 µM] (inactive)

Compound,Potency,"viability change, negative = cytotoxic"
CC1CC(OC(=O)c2ccccc2O)CC(C)(C)C1 (stereo not given),inactive,–
NC(=O)/N=N/C(N)=O,inactive,–
CC(C)(CO)COC(=O)C(C)(C)CO,inactive,–
S=c1nc[nH]c2nc[nH]c12,inactive,–
O=C(Oc1ccccc1)c1ccc(O)cc1,inactive,–
CCCCC(CC)COC(C)=O (stereo not given),inactive,–
CCCCC/C=C\C/C=C\CCCCCCCC(=O)OC,inactive,–
Oc1c(Cl)cc(Cl)c(Cl)c1Cl,inactive,–
CCCCCCCCCC(=O)O,inactive,–
CCCCC(CC)C(=O)OCCOCCOCCOC(=O)C(CC)CCCC (stereo not given),inactive,–
CC(C)(N=C=O)c1cccc(C(C)(C)N=C=O)c1,–,-1.96% (inactive)
c1ccc2ccccc2c1,inactive,–
Nc1nc2ncc(CNc3ccc(C(=O)N[C@@H](CCC(=O)O)C(=O)O)cc3)nc2c(=O)[nH]1,inactive,–
O=C(O)c1ccc([N+](=O)[O-])cc1,–,0.841% (inactive)
OC[C@@H](O)[C@H](O)[C@H](O)[C@@H](O)CO,inactive,–
Nc1c(S(=O)(=O)O)cc(Br)c2c1C(=O)c1ccccc1C2=O,inactive and 30.6 µM (active),–
Cn1c([N+](=O)[O-])cnc1COC(N)=O,inactive,–
O=[N+]([O-])c1cc(N(CCO)CCO)ccc1NCCO,–,-26.6% (inactive)
CCCCCCCCCCCCOCC1CO1 (stereo not given),inactive,–
CCCCC(CC)COC(=O)/C=C\C(=O)OCC(CC)CCCC (stereo not given),inactive,–
